Assay outcomes: PubChem BioAssay, University of Kansas High Throughput Screening Laboratory
mHTT-CaM PPI inh: mutant huntingtin-calmodulin interaction inhibitors – biochemical, AlphaScreen, primary screen; AlphaScreen His-mHTT/GST-CaM binding, luminescence; inhibition, % at 15 µM; 190,000 tested, 3.6% active; AID 1671202, 2021;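 also: 0% = both proteins with DMSO and 100% = one protein alone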
Pf apPOL block: Pf-apPOL inhibitors, biochemical, fluorescence | Plasmodium falciparum apicoplast DNA polymerase (apPOL) | Recombinant Pf-apPOL, molecular beacon fluorescence, 1.5 h | inhibition, % at 10 µM | 210,000 tested, 0.25% active | AID 1794808, 2022
An asterisk follows results filed as active; i = inactive; . = not tested or not shown. Sampled rows, rich in hits. Any-hit rate of the full collection: about 3.5%. Rule as the data show it: active = inhibition above about 50%; inactive = the rest.

SMILES	mHTT-CaM PPI inh	Pf apPOL block
CNC(=O)C1CC(c2ccc(C)cc2)=NO1 (stereo unspecified)	-4	-6
N#CC1=C(N)Oc2n[nH]c(-c3ccc4c(c3)OCO4)c2C1c1ccc2c(c1)OCO2 (stereo unspecified)	26	-14
Cc1ccc(C2=NN(C(=O)CN3CCOCC3)C(c3ccc(C)cc3)C2)cc1 (stereo unspecified)	62*	-6
CC(C)N1CCN(C(=O)c2ccc(-c3cccs3)nc2)CC1	-2	-5
COc1ccc(-n2cc(C(=O)NC3CCCCC3)nn2)cc1	-8	0
CCNC(=O)C1CCN(c2nc3ccc(-c4ccc(OC)cc4)nc3s2)CC1	62*	7
c1ccc(CN2CCN(Cc3ccccn3)CC2)nc1	3	11
O=C(NCCn1nc(-c2cccs2)ccc1=O)C1c2ccccc2Oc2ccccc21	-15	-7
O=C(CSc1cn(Cc2ccccc2Cl)c2ccccc12)Nc1ccc2c(c1)OCO2	34	-7
OCCNc1nc(Cl)nc(Nc2ccc(I)cc2)n1	10	-4
COc1ccc(C(=O)C=Cc2ccc3c(c2)OCCO3)c(OCc2ccccc2)c1	16	-22
O=C(NC1CCN(Cc2ccccc2)CC1)c1cc2c(s1)CN(C1CCCC1)C2	5	2
CCn1cnnc1C1CCCCN1C(=O)CCc1c[nH]c2ccccc12 (stereo unspecified)	56*	0
C=CCc1ccccc1OCC(O)CN1CCN(c2ccccc2OC)CC1 (stereo unspecified)	43	-8
CC(=O)N1CCN(CC(=O)N2N=C(c3ccccc3)CC2c2ccccc2)CC1 (stereo unspecified)	4	-1
CCCn1ccc2oc(C)c(C(=O)N3CCN(c4cccc(C)c4)CC3)c2c1=O	67*	0
Cn1nc(C(=O)NCc2ccc(F)cc2)c2c1CCN(C(=O)c1cccc(F)c1)C2	-3	-8
COc1cccc2cc(-c3cc(=O)oc4ccc(OCC(=O)OC(C)C)cc34)oc12	0	-13
O=C(Nc1cc(Cl)cc(Cl)c1)c1ccc(F)c(S(=O)(=O)NCc2ccc(F)cc2)c1	53*	39
O=C(NNc1c(Cl)cncc1Cl)Nc1ccccc1	.	-4
O=C(Nc1ccc(NC(=O)C2CCCC2)cc1)C1CCCC1	7	-3
COc1ccc(C2CC(c3cc(OC)ccc3OC)n3ncnc3N2)cc1 (stereo unspecified)	17	-8
C=CCn1c(=N)n(CC(O)c2ccc(-c3ccccc3)cc2)c2ccccc21 (stereo unspecified)	96*	0
CC(=O)NC(c1ccccc1Cl)c1ccc2cccnc2c1O (stereo unspecified)	100*	-6
O=C(c1ccc(Br)cc1)N1CCC(n2c(-c3ccco3)nc3cccnc32)C1 (stereo unspecified)	84*	-3
SMILES	mHTT-CaM PPI inh	Pf apPOL block
Cc1noc(-c2ccc(NC(=O)Cn3cnc4ccccc4c3=O)cc2)n1	-1	-4
Cc1nc(-c2cnccn2)nc2c1CCC(=O)N2Cc1ccncc1	60*	59*
CC(=O)Nc1ccc(Oc2c(F)c(F)nc(NCCO)c2F)cc1	3	-1
Cn1c(=O)n(C)c2cc(/C=C3\C(=O)NN(c4ccc(Br)cc4)C3=O)ccc21	2	5
COc1ccccc1N(CC(=O)Nc1ccc(Br)c(C)c1)S(C)(=O)=O	69*	-7
COc1ccc(C(=O)NCC#CCN(C(C)C)C(C)C)cc1OC	-8	2
COc1cccc(NC(=O)Nc2nnc(C3CCCC3)s2)c1	-5	-6
Cn1cnc([N+](=O)[O-])c1Sc1nc2ccccc2[nH]1	2	0
CC1CCN(C(=O)c2ccc(-n3cccn3)nc2)CC1	-7	-4
COc1ccc(C=C2SC(=S)N(CCC(=O)O)C2=O)c(OC)c1	8	-6
O=C1NC(=Nc2ccccc2Cl)S/C1=C/c1ccc([N+](=O)[O-])o1	60*	10
O=S(=O)(Nc1nccs1)c1ccc(N=Cc2cc(Cl)cc(Cl)c2O)cc1	11	-2
Cc1ccc(CN2CCC(CNC(=O)Nc3ccccc3Br)CC2)cc1	4	-5
CCOC(=O)N1CCN(C(c2ccc(SC)cc2)c2c(O)cc(C)n(CC)c2=O)CC1 (stereo unspecified)	69*	11
Cc1ccc(S(=O)(=O)N2CC3CN(C(=O)CNC(=O)c4ccccc4)CC(C2)O3)cc1	4	-7
C=CCNC(=O)C1(c2ccc(NS(=O)(=O)c3ccccc3)cc2)CCCCC1	4	-2
COc1cc(C=C2SC(=S)N(c3ccc(C(=O)O)c(O)c3)C2=O)ccc1O	70*	-46
O=C1c2ccc(Oc3ccc([N+](=O)[O-])cc3[N+](=O)[O-])cc2C(=O)N1c1cccc([N+](=O)[O-])c1	26	6
Cc1cc[n+](C2C(c3ccc([N+](=O)[O-])cc3)C(C#N)=C(S)NC2(O)C2CC2)cc1 (stereo unspecified)	58*	-2
N#CC1=C(N)Oc2c(C=Nc3ccccc3)ccc(O)c2C1c1ccc([N+](=O)[O-])cc1 (stereo unspecified)	35	3
O=C(C1CCCC1)N1CCN(c2nc(CN3CCCCCC3)cs2)CC1	16	4
COc1ccc(S(=O)(=O)Nc2cccc(F)c2)cc1Br	-19	-3
O=C(Nc1cccnc1)C(=O)Nc1cccnc1	82*	-5
COc1ccc(OC)c(C2Nc3ccc4ncccc4c3C3=C2C(=O)CC(C)(C)C3)c1 (stereo unspecified)	42	0
O=S(=O)(O)c1ccc(-c2nnc(-c3ccccn3)nc2-c2ccc(S(=O)(=O)O)o2)o1	100*	.
SMILES	mHTT-CaM PPI inh	Pf apPOL block
Clc1ccc(C2C=C(c3cccs3)Nc3ncnn32)cc1 (stereo unspecified)	11	-3
COc1cc(/C=C2/NC(=O)N(Cc3ccc(C)cc3)C2=O)ccc1OCc1ccc(C(=O)O)cc1	17	-3
CCOCCCNC(=O)c1c[nH]c2ccc(S(=O)(=O)N(C)c3ccc(Cl)cc3)cc2c1=O	24	-11
Cc1n[nH]c(C)c1Sc1ccccc1N=Cc1cc(Cl)ccc1O	31	-6
COC(=O)C1CN(Cc2ccc(F)cc2)CCS(=O)(=O)N1Cc1ccc(F)cc1 (stereo unspecified)	18	-7
Oc1ccc(O)c(C2=NN3C(C2)c2ccccc2OC3c2cccs2)c1 (stereo unspecified)	67*	16
O=[N+]([O-])c1cc([N+](=O)[O-])c2oc(-c3ccccc3)c(Br)c2c1O	96*	-1
COc1ccc(C2=N/C(=C\c3cccc(Cl)c3)C(=O)O2)c(Cl)c1	-2	-2
CSc1cccc(NC(=O)N2CCC3(CC2)Nc2ccccc2-n2cccc23)c1	84*	-5
COc1ccc(C2=N/C(=C\c3ccc(OC)c(OC)c3)C(=O)O2)c(Br)c1	44	0
CC(=O)Nc1ccc2c(c1)CCC2	.	-7
COc1ccc(Nc2nc(-c3ccccn3)cs2)cc1	99*	-5
CCCCN1C(=O)C(CC(=O)Nc2ccc(C)c(F)c2)Sc2ncccc21 (stereo unspecified)	-11	-5
NC(N)=Nc1nc(-c2ccccc2)c(-c2ccccc2)s1	100*	0
Cc1cc([N+](=O)[O-])c(N2CCOCC2)cc1NC(=O)c1sc2ccccc2c1Cl	2	-10
CCCNC(=O)c1ccccc1CN1C(=O)C2CCCN2C(=O)c2ccccc21 (stereo unspecified)	-3	-2
OCC(CO)(CO)NCC(O)Cn1c2ccc(Cl)cc2c2cc(Cl)ccc21 (stereo unspecified)	68*	1
